Records with an inconclusive call do not appear. A call without a number means that no potency is given here. Activity calls are given as the source filed them. Unless noted, calls follow the shape of the dose curve; as a rule, active = well fitted curve in the direction sought with a large enough effect; inconclusive = small, poorly fitted or top-dose-only effect, or another doubt; inactive = no such curve, though single readings can be large; an effect the other way counts as inactive or inconclusive.
Assays:
[1] = test system: Zika virus NS2B-NS3 protease (linked construct); assay: Primary screen NINDS Rhodamine qHTS for Zika virus inhibitors (AID 1347160); also: nearly all actives have a fitted effect of over 55% in size
Procedure, shortened: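 Single-chain NS2B-NS3 protease, 25 nM, pH 8.0; compounds preincubated 15 min. Activity: Rhodamine110 release from 1.5 microM substrate over 15 min, room temperature, data fitted to 4-parameter Hill.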

[2] = target: Calcium and integrin-binding protein 1 (Homo sapiens) (UniProt Q99828); assay: Primary qHTS for Identification of Calcium Integrin Binding Protein 1 (CIB1) Competitor (AID 1508620);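 also: GST tagged CIB1 binding a fluorescein labelled alphaIIb integrin peptide tracer; top concentration of the series differs between compounds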
Procedure, shortened: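 CIB1-GST (1 uM final) and compound incubated 15 min at room temperature before adding FITC-alphaIIb peptide tracer (100 nM final). Competition for binding read by fluorescence polarization (ex 480, em 540) after another 15 min at room temperature.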

[3] = Primary fluorescence-based thiol-reactive (MSTI) qHTS assay for identification of artifact compounds. (AID 1845221); also: nearly all actives have a fitted effect of over 65% in size; also: potency is read from the fitted curve at half-maximal effect
Procedure, shortened: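 In PBS pH 7.4 with 2% DMSO, each compound met 4 uM MSTI for one hour at ambient temperature, shielded from light, before fluorescence detection.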

KB-3-1 = assay: Cytotoxic Profiling of Annotated Libraries Using Quantitative High-Throughput Screening (AID 1296008); conditions: Five cell lines viability, CellTiter-Glo ATP luminescence, 48-72 h; max response: stronger effect = lower value; also: nearly all actives have a fitted effect of over 60% in size; also: potency is read from the fitted curve at half-maximal effect
Procedure, shortened: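 Cytotoxicity was measured as CellTiter-Glo ATP luminescence, read after 10 min at room temperature. Compound treatment of the cells lasted 48 or 72 hr at 37 degrees Celsius in a qHTS format.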

CAOV3 = assay: Primary qHTS to identify gynecologic anti-cancer compounds using libraries of approved drugs and bioactive compounds (AID 1345084); conditions: Gynecologic cancer cell panel viability, ATPlite luminescence, 48 h; series mostly up to 57.5 µM; also: nearly all actives have a fitted effect of over 55% in size; also: potency is read from the fitted curve at half-maximal effect
Procedure, shortened: (§1)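 Five-concentration response, 48 h; readout is ATP-driven luciferase luminescence.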

JEG-3 = assay: as above; conditions: Gynecologic cancer cell panel viability, ATPlite luminescence, 48 h; series mostly up to 57.5 µM
Procedure, shortened: as §1

SKOV3 = assay: as above; conditions: Gynecologic cancer cell panel viability, ATPlite luminescence, 48 h; series mostly up to 57.5 µM
Procedure, shortened: as §1

[4] = test system: Zika virus NS2B-NS3 protease (unlinked complex); assay: Primary screen GU Rhodamine qHTS for Zika virus inhibitors: Unlinked NS2B-NS3 protease assay (AID 1347159); also: nearly all actives have a fitted effect of over 60% in size
Procedure, shortened: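 Unlinked NS2B/NS3, 25 nM; Rhod110 peptide, 1.5 microM; compounds, up to 114 microM. Reaction run 15 min at RT in 10 mM Tris-HCl pH 8.0, 0.01% Tween 20; kinetic fluorescence change fitted with a 4-parameter Hill model.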

[5] = Primary redox qHTS assay for identification of artifact compounds. (AID 1845223)
Procedure, shortened: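 Redox-cycling detection via DTT (250 uM final) oxidation coupled to Amplex Red (25 uM)/HRP (250 mU/mL) in HBSS. 15 min preincubation plus 30 min after DTT, room temperature. Ex/Em 525/598 nm; 4-parameter Hill fit against DMSO and 10 uM DA3003.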

[6] = P-glycoprotein substrates identified in KB-3-1 adenocarcinoma cell line, qHTS therapeutic library screen (AID 1346986); also: nearly all actives have a fitted effect of over 60% in size
Procedure, shortened: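 Dose-response cytotoxicity, KB-3-1 vs P-gp-high KB-8-5-11, no colchicine in assay medium. Read: CellTiter-Glo at 72 h.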

[7] = target: Cytochrome P450 2D6 (Homo sapiens) (UniProt P10635); assay: Cytochrome P450 family 2 subfamily D member 6 (CYP2D6) small molecule antagonists: luciferase biochemical (cell-free) qHTS assay (AID 1645840; active = well fitted curve in the direction sought with a large enough effect in the repeat runs; an effect the other way counts as inactive or inconclusive; also: nearly all actives have a fitted effect of over 55% in size; also: potency is read from the fitted curve at half-maximal effect)
Procedure, shortened: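 P450-Glo CYP2D6 system: proluciferin substrate converted by enzyme to luciferin, read by luminescence proportional to activity. Enzyme-substrate mix with compound 10 min at room temperature, then NADPH regeneration 1 h before detection reagent.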

[8] = target: Cytochrome P450 2C9 (Homo sapiens) (UniProt P11712); assay: Cytochrome P450 family 2 subfamily C member 9 (CYP2C9) small molecule antagonists: luciferase biochemical (cell-free) qHTS assay (AID 1645842; active = well fitted curve in the direction sought with a large enough effect in the repeat runs; an effect the other way counts as inactive or inconclusive; also: nearly all actives have a fitted effect of over 55% in size)
Procedure, shortened: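 P450-Glo CYP2C9 system: proluciferin substrate with enzyme in mix containing 0.4% BSA, 10 min at room temperature, then NADPH regeneration solution added and incubated 1 h at 37C. Detection reagent stopped reaction; luminescence read after 20 min as RLU.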

[9] = Cytotoxicity counterscreen for inhibitors of SARS-CoV-2 cell entry (AID 1645845; calls by dose curve; also: nearly all actives have a fitted effect of over 50% in size; also: potency is read from the fitted curve at half-maximal effect)
Procedure, shortened: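 ATP-content luminescence (ATPLite 1step, 15 min RT) read after 48 h compound exposure of Expi293F cells stably expressing human ACE2; normalized to cells-only wells and media-only wells.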

[10] = qHTS drug screen for cell cycle checkpoint inhibitors in PARPi-resistant BRCA-mutant ovarian cancer cell lines. (AID 1963452; calls by dose curve); conditions: PEO1/OlaR viability, CellTiter-Glo luminescence, 96 h, stronger effect = lower value
Procedure, shortened: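 PEO1, PEO4 and PEO1/OlaR ovarian cancer cells, 600 per well, exposed 96 h at 37C to a dilution series. Viability read by CellTiter-Glo luminescence, normalized to DMSO and empty wells; activity summarized as Z-AUC.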

CRL-7250 = normal cell line; assay: qHTS assay to identify novel small-molecules to repurpose for Merkel cell carcinoma treatment (AID 1296009); conditions: MCC and control cell lines, CellTiter-Glo viability, 72 h; series mostly up to 92 µM; also: nearly all actives have a fitted effect of over 60% in size
Procedure, shortened: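 Cell viability measured by CellTiter-Glo following 72 hr compound treatment at 37 degree celsius, with NPC and MIPE libraries tested in 8- and 11-point concentration series.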

Sequence of Cytochrome P450 2D6 (Homo sapiens) (P10635 whole entry, looked up): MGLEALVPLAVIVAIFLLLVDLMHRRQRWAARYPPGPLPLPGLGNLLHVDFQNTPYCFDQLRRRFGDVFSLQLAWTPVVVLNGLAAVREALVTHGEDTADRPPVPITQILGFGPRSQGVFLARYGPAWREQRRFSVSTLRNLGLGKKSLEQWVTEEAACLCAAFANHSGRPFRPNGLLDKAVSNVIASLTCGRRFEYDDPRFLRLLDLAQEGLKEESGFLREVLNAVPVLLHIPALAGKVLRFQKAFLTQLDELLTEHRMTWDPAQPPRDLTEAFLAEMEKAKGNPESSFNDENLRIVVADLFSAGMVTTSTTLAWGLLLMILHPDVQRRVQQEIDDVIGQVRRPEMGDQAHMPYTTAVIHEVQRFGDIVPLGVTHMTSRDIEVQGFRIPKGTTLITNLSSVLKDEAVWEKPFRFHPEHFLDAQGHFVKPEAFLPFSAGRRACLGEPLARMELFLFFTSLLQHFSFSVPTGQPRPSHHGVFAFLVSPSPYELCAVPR
Sequence of Calcium and integrin-binding protein 1 (Homo sapiens) (Q99828 whole entry, looked up): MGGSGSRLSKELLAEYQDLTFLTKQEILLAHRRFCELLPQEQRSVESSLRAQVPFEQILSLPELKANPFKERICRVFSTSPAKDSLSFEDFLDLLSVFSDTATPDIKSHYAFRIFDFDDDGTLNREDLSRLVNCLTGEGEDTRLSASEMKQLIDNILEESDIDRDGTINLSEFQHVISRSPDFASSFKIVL
Sequence of Cytochrome P450 2C9 (Homo sapiens) (P11712 whole entry, looked up): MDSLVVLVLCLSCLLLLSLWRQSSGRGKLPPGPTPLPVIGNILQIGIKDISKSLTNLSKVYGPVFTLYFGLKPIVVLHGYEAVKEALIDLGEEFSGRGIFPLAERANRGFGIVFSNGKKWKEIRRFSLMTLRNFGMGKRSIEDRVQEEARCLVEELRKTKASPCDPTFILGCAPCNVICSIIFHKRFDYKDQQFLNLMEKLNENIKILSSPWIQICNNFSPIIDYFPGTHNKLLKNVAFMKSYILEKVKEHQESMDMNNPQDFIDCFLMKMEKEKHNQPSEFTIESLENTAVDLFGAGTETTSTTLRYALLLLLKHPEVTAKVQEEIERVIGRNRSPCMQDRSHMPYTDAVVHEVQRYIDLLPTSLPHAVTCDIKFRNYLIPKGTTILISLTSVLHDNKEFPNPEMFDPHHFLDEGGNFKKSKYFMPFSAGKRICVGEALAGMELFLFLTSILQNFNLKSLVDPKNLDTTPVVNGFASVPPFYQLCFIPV

CNC(=O)c1cc(C#N)cc(C)c1NC(=O)c1cc(Br)nn1-c1ncccc1Cl
Potency [1]: inactive
Potency [2]: inactive
Potency [3]: inactive
max response (KB-3-1): -25.7% (inactive)
Potency (CAOV3): inactive
Potency (JEG-3): inactive
Potency (SKOV3): inactive

CC1=C[C@H]2O[C@@H]3C[C@H]4OC(=O)/C=C/C=C/C(=O)OCC/C(C)=C/C(=O)OC[C@@]2(CC1)[C@]4(C)[C@]31CO1
Potency [4]: inactive
Potency [1]: inactive
Potency [2]: inactive
Potency [3]: inactive
Potency [5]: inactive
Potency (KB-3-1): 20 nM (active)
Potency (JEG-3): 126 nM (active)
Potency (SKOV3): 70.8 nM (active)

COC1CC(O[C@H]2CC[C@]3(C)C4CC[C@]5(C)[C@@H](C6=CC(=O)OC6)[C@@H](OC(C)=O)C[C@]5(O)C4CC[C@@H]3C2)OC(C)C1O[C@@H]1O[C@H](CO)[C@@H](O)[C@H](O)[C@H]1O (stereo partly drawn)
Potency [2]: inactive
Potency [3]: 6300 nM (active)
Potency (KB-3-1): 862 nM (active)
Potency (CAOV3): 1120 nM (active)
Potency (SKOV3): 891 nM (active)

CC(=O)OC[C@]12C[C@H](O)C(C)=C[C@H]1O[C@@H]1[C@H](O)[C@@H](OC(C)=O)[C@@]2(C)[C@]12CO2
Potency [4]: inactive
Potency [1]: inactive
Potency [5]: inactive
Potency (KB-3-1): 32.1 nM (active)
Potency (JEG-3): 224 nM (active)

C[N@@+]1(CC2CC2)CC[C@]23c4c5ccc(O)c4O[C@H]2C(=O)CC[C@@]3(O)[C@H]1C5
Potency [6]: inactive
Potency [4]: inactive
Potency [2]: inactive
Potency [3]: inactive
Potency [5]: inactive
outcome (KB-3-1): inactive
Potency (CAOV3): inactive
Potency (JEG-3): inactive

OCc1nnc2n1-c1ccc(Cl)cc1C(c1ccccc1Cl)=NC2
Potency [4]: inactive
Potency [1]: inactive
Potency [2]: inactive
Potency [3]: inactive
Potency [5]: inactive
max response (KB-3-1): 8.98% (inactive)
Potency (CAOV3): inactive
Potency (JEG-3): inactive
Potency (SKOV3): inactive

CC(=O)OC[C@]12C[C@H](OC(=O)CC(C)C)C(C)=C[C@H]1O[C@@H]1[C@H](O)[C@@H](OC(C)=O)[C@@]2(C)[C@@]12CO2
Potency [4]: inactive
Potency [1]: inactive
Potency [2]: inactive
Potency [3]: inactive
Potency [5]: inactive
Potency (KB-3-1): 35.5 nM (active)
Potency (CAOV3): 89.1 nM (active)
Potency (JEG-3): 1000 nM (active)

COC1CC(O[C@H]2CC[C@]3(C=O)C4CC[C@]5(C)[C@@H](C6=CC(=O)OC6)CC[C@]5(O)[C@@H]4CC[C@@H]3C2)OC(C)C1O[C@@H]1O[C@H](CO)[C@@H](O[C@@H]2O[C@H](CO)[C@@H](O)[C@H](O)[C@H]2O)[C@H](O)[C@H]1O (stereo partly drawn)
Potency [4]: inactive
Potency [1]: inactive
Potency (SKOV3): 398 nM (active)

CC[C@@]1(O)C(=O)OCc2c1cc1n(c2=O)Cc2cc3c(OC)cccc3nc2-1
Potency [4]: inactive
Potency [2]: inactive
Potency [3]: inactive
Potency (KB-3-1): 1280 nM (active)
Potency (SKOV3): 447 nM (active)

CN1C[C@@H]2CN(c3ccc(-c4ccccc4)nn3)C[C@@H]2C1
Potency [4]: inactive
Potency [7]: inactive
Potency [3]: inactive
Potency [5]: inactive
Potency (CAOV3): inactive
Potency (JEG-3): inactive
Potency (SKOV3): inactive

Cc1sc2c(c1C)C(c1ccc(Cl)cc1)=NC(CC(=O)Nc1ccc(O)cc1)c1nnc(C)n1-2 (stereo not drawn)
Potency [1]: inactive
Potency [2]: inactive
Potency [7]: inactive
Potency [8]: inactive
Potency [9]: inactive
Potency [5]: inactive
Potency (JEG-3): inactive
Potency (SKOV3): 3160 nM (active)

Cc1ccccc1CN1CCC(N2CCC(n3c(=O)[nH]c4ccccc43)CC2)CC1
Potency [4]: inactive
Potency [1]: inactive
Potency [2]: inactive
Potency [7]: 12000 nM (active)
Potency [8]: inactive
Potency [3]: inactive
Potency (JEG-3): inactive

C=CCN1CC[C@]23c4c5ccc(O)c4O[C@H]2[C@@H](O)CC[C@@]3(O)[C@H]1C5
Potency [4]: inactive
Potency [2]: inactive
Potency [3]: inactive
Potency [5]: inactive
Potency (CAOV3): inactive
Potency (JEG-3): inactive
Potency (SKOV3): inactive

C[C@]12CC[C@H](O[C@@H]3O[C@H](CO)[C@@H](O)[C@H](O)[C@H]3O[C@@H]3O[C@H](CO)[C@@H](O)[C@H](O)[C@H]3O)CC1=CC[C@@H]1[C@@H]2CC[C@]2(C)[C@@H](C3=CC(=O)OC3)CC[C@]12O
Potency [4]: inactive
Potency [1]: inactive
Potency [2]: inactive
Potency [3]: inactive
Potency [5]: inactive
Potency (CAOV3): inactive
Potency (JEG-3): inactive

COc1cc2c(c(OC)c1OC)-c1ccc(SC)c(=O)cc1[C@@H](NC(C)=O)CC2
Potency [1]: inactive
Potency [2]: inactive
Potency [3]: inactive
Potency (KB-3-1): 5.8 nM (active)

C[C@@H]1CN(Cc2ccc(F)cc2)CCN1C(=O)COc1ccc(Cl)cc1NC(N)=O
Potency [4]: inactive
Potency [1]: inactive
Potency [2]: inactive
Potency [9]: 2510 nM (active)
Potency [3]: inactive
Potency [5]: inactive
Z-AUC [10]: -0.0879 (inactive)
Z-AUC ([10]; measured here: PEO1 parental Z-AUC): -1.28
Z-AUC ([10]; measured here: PEO4 Z-AUC): 0.406
Potency (JEG-3): inactive
Potency (SKOV3): 3160 nM (active)

N#CC(O[C@@H]1O[C@H](CO)[C@@H](O)[C@H](O)[C@H]1O)c1ccccc1 (stereo partly drawn)
Potency [4]: inactive
Potency [1]: inactive
Potency [2]: inactive
Potency [3]: inactive
Potency [5]: inactive
Potency (CRL-7250): inactive
Potency (CAOV3): inactive
Potency (JEG-3): inactive
Potency (SKOV3): inactive

— PubChem BioAssay (NCATS)
